Results on 15 molecules are retold here after paper PMC5540273 (PLoS ONE, 2017).

The structures appear in SMILES notation.

Test systems include ABL2; ACVR1B; ACVR1; ACVR2A; ACVR2B; ACVRL1; ADCK4; AKT1; AKT2.
What all share (conditions): concentration: 1 μM, replicates: in singlicate; n = 1
Another experiment relates to T1, ADCK3.
T1 construct: gene CABC1
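Also: KINOMEscan kinase panel screen.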

Consider `Cc1cc(N2CCC(NS(=O)(=O)c3ccc(F)cc3)CC2)nc(Nc2cccc(C#N)c2)n1.O=C(O)C(F)(F)F` [GSK1653537], for which the “%Inh” value in the experiment on ABL2 is reported as 2%; in the experiment on ACVR1B, 0%; with ACVR1, 0%; in the experiment with ACVR2A, 0%; in the experiment with ACVR2B, 0%; in the experiment with ACVRL1 it was 0%. Further, the “%Inh” value stood at 0% with ADCK3, 0% with ADCK4, 0% with AKT1 and 20% in the experiment with AKT2.
For the molecule `COc1ccc(NC(=O)Nc2ccc(C)c(-c3ccc(C(=O)Nc4ccncc4)cc3)c2)cc1` [GSK1398475], the “%Inh” value in the experiment with ABL2 came to 12%; with ACVR1B, 0%; with ACVR1, 43%; in the experiment with ACVR2A, 0%; in the experiment with ACVR2B, 0%; in the experiment on ACVRL1, 0%. Further, the “%Inh” value in the experiment with ADCK3 came to 19%; in the experiment with ADCK4 it was 34%; in the experiment with AKT1, 0%; in the experiment with AKT2, 0%.
For `c1ccc(-c2ccc3c(-c4ccnc(Nc5ccc6c(c5)OCCO6)n4)cnn3n2)cc1` [GW818941], the “%Inh” value with ABL2 is on record as 12%; in the experiment with ACVR1B it was 0%; in the experiment on ACVR1 it was 24%; in the experiment with ACVR2A it was 32%; in the experiment on ACVR2B, 11%; in the experiment on ACVRL1 it was 13%. The “%Inh” value was 0% in the experiment with ADCK3, 9% with ADCK4, 0% in the experiment on AKT1 and 10% with AKT2.
As for `Nc1n[nH]c2nnc(-c3ccccc3)cc12` [SB-517389], the “%Inh” value with ABL2 came to 13%; with ACVR1B it was 0%; with ACVR1, 16%; in the experiment with ACVR2A, 0%; in the experiment on ACVR2B, 4%; in the experiment on ACVRL1, 0%. Moreover, the “%Inh” value in the experiment with ADCK3 amounted to 6%; in the experiment on ADCK4 it was 16%; with AKT1, 0%; in the experiment on AKT2, 13%.
For `O=c1cc(N2CCOCC2)nc2n(Cc3cccc(Cl)c3)ccn12` [GSK2296823], the “%Inh” value was 12% in the experiment with ABL2; 0% in the experiment on ACVR1B; 0% in the experiment on ACVR1; 0% in the experiment with ACVR2A; 0% in the experiment on ACVR2B; 0% in the experiment with ACVRL1. Besides, the “%Inh” value in the experiment on ADCK3 is given as 24%; in the experiment on ADCK4 it was 0%; with AKT1 it was 0%; in the experiment on AKT2, 3%.
As to `CCn1c(-c2ccncc2)nc2cnccc21` [SB-735216], the “%Inh” value with ABL2 came out at 0%; in the experiment with ACVR1B, 14%; in the experiment with ACVR1 it was 40%; in the experiment with ACVR2A, 0%; in the experiment with ACVR2B, 4%; in the experiment with ACVRL1, 0%. Moreover, the “%Inh” value with ADCK3 worked out at 15%; with ADCK4, 6%; in the experiment with AKT1, 0%; with AKT2, 0%.
For the molecule `CSc1ccc(NC2=C(c3ccccc3Cl)C(=O)NC2=O)cc1` [SB-342411], the “%Inh” value is 3% in the experiment on ABL2; 0% in the experiment with ACVR1B; 0% in the experiment with ACVR1; 0% in the experiment on ACVR2A; 0% in the experiment with ACVR2B; 0% with ACVRL1. Besides, the “%Inh” value with ADCK3 turned out to be 16%; in the experiment with ADCK4, 0%; in the experiment with AKT1 it was 0%; in the experiment on AKT2, 11%.
In the case of `Cn1cc(-c2ccc3c(c2)CCN3C(=O)Cc2cccc(C(F)(F)F)c2)c2c(N)ncnc21` [GSK2606414], the “%Inh” value in the experiment with ABL2 was 11%; in the experiment with ACVR1B, 0%; in the experiment with ACVR1, 0%; in the experiment on ACVR2A, 0%; in the experiment on ACVR2B, 1%; in the experiment on ACVRL1, 4%. The “%Inh” value with ADCK3 turned out to be 6%; in the experiment on ADCK4 it was 0%; with AKT1, 0%; in the experiment with AKT2, 18%.
For the molecule `Cl.Fc1ccccc1COc1ccc(Nc2ncnc3ccc(-c4nnc(C(F)(F)F)o4)cc23)cc1Cl` [GW424170], the “%Inh” value in the experiment with ABL2, in the experiment on ACVR1B, with ACVR1, in the experiment with ACVR2A, with ACVR2B and in the experiment with ACVRL1 was 0% in each case. Moreover, the “%Inh” value in the experiment on ADCK3 was 0%; in the experiment with ADCK4 it was 22%; with AKT1 it was 0%; in the experiment on AKT2 it was 0%.
In the case of `Clc1ccc(-c2cc(-c3c[nH]nc3-c3ccccn3)ccn2)cc1` [GW681251], the “%Inh” value in the experiment on ABL2 came out at 15%; in the experiment with ACVR1B it was 44%; with ACVR1, 12%; in the experiment with ACVR2A, 33%; with ACVR2B, 52%; with ACVRL1 it was 0%. Moreover, the “%Inh” value is 13% in the experiment on ADCK3, 4% with ADCK4, 27% with AKT1 and 0% in the experiment on AKT2.
Turning to `CSc1nn2c(=O)cc(N3CCOCC3)nc2n1Cc1cccc(Cl)c1Cl` [GSK2347225], the “%Inh” value in the experiment with ABL2 worked out at 14%; in the experiment with ACVR1B, 0%; in the experiment with ACVR1, 18%; with ACVR2A, 0%; in the experiment on ACVR2B, 12%; with ACVRL1, 0%. Further, the “%Inh” value in the experiment on ADCK3 is recorded as 18%; in the experiment with ADCK4 it was 28%; in the experiment on AKT1, 0%; with AKT2 it was 9%.
Consider `C[C@H]1CC[C@@H](C(=O)Nc2ccccc2)CN1c1cc(-c2ccc3c(N)n[nH]c3c2)nc(N)n1` [GSK2283293], for which the “%Inh” value was determined as 15% in the experiment on ABL2; 0% in the experiment with ACVR1B; 0% in the experiment on ACVR1; 0% in the experiment on ACVR2A; 0% with ACVR2B; 0% in the experiment with ACVRL1. For the same molecule, the “%Inh” value with ADCK3 was 11%; with ADCK4, 40%; in the experiment with AKT1, 0%; with AKT2 it was 6%.
With `Nc1nccc2scc(-c3ccc4c(c3)CCN4C(=O)Cc3cc(F)ccc3F)c12` [GSK2587663], the “%Inh” value is given as 18% in the experiment with ABL2; 0% with ACVR1B; 0% in the experiment on ACVR1; 0% in the experiment with ACVR2A; 0% with ACVR2B; 0% in the experiment on ACVRL1. In addition, the “%Inh” value in the experiment with ADCK3 turned out to be 24%; in the experiment on ADCK4 it was 35%; in the experiment with AKT1, 0%; with AKT2 it was 17%.
With `Nc1nc(-c2cccnc2)c(-c2ccnc3ccccc23)s1` [GW684083], the “%Inh” value is given as 12% with ABL2; 10% with ACVR1B; 32% in the experiment with ACVR1; 0% in the experiment on ACVR2A; 0% in the experiment on ACVR2B; 12% with ACVRL1. Moreover, the “%Inh” value in the experiment on ADCK3 was 24%; in the experiment on ADCK4, 45%; with AKT1 it was 0%; in the experiment on AKT2 it was 1%.
With `Cc1ccc(C)c(NC(=O)NCCNc2ccnc(Nc3ccc(F)cc3)n2)c1` [GSK1379878], the “%Inh” value in the experiment on ABL2, in the experiment with ACVR1B, in the experiment on ACVR1, in the experiment with ACVR2A, with ACVR2B and in the experiment with ACVRL1 was 0% throughout. Besides, the “%Inh” value came to 0% with ADCK3, 10% in the experiment with ADCK4, 0% in the experiment with AKT1 and 0% in the experiment on AKT2.
